# Where “and” joins values, the source holds several entries; their conditions need not be identical. Equal values may be shown once. Calls of active or inactive are those of the source. Calls come from the whole dose curve.
# Test: qHTS drug screen for cell cycle checkpoint inhibitors in PARPi-resistant BRCA-mutant ovarian cancer cell lines. (AID 1963452)
# Conditions: PEO1/OlaR viability, CellTiter-Glo luminescence, 96 h, stronger effect = lower value
# Method in brief: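 PEO1, PEO4 and PEO1/OlaR ovarian cancer cells, 600 per well, exposed 96 h at 37C to a dilution series. Viability read by CellTiter-Glo luminescence, normalized to DMSO and empty wells; activity summarized as Z-AUC.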
# [1] = measured here: PEO1 parental Z-AUC
SMILES,Z-AUC,Z-AUC [1],Z-AUC (measured here: PEO4 Z-AUC)
N#Cc1ccc(COC[C@H]2O[C@@H](n3c(NCc4ccc(Cl)c(Cl)c4)nc4c(N)ncnc43)[C@H](O)[C@@H]2O)cc1,-0.735 (inactive),-0.265,0.0878
COc1ccc2nc3n[nH]c(C)c3c(NCCOCCO)c2c1,-0.331 (inactive),0.387,0.00576
COc1ccc(-c2cnc3c(-c4cccc5ncccc45)cnn3c2)cc1,-0.651 (inactive),-0.725,-0.465
CCn1c(=O)c(-c2ccc(Cl)cc2Cl)cc2cnc(Nc3ccc(N4CCNCC4)c(F)c3)nc21,-0.749 (inactive),-0.47,-0.502
CCCCNc1ncc(-c2ccc(CN3CCOCC3)cn2)c(NC2CCC(O)CC2)n1 (configuration not stated),-1.2 (inactive),-1.14,-0.666
Cc1c[nH]c2ncnc(N3CCC(CN)(C(=O)Nc4cccc(OC(=O)N(C)C)c4)CC3)c12,-0.731 (inactive) and 0.531 (inactive),-0.27 and -0.244,-0.694 and 1.07
C[C@@H]1COCCN1c1cc(=O)n2c(n1)N(Cc1cncc(Cl)c1)[C@H](C(F)(F)F)CC2,-0.103 (inactive),-0.0406,-0.0495
COC(=O)Nc1cc(Nc2cc(NC3CC3)c3ncc(C#N)n3n2)c(Cl)c(N2CCN(C)CC2)c1,-1.26 (inactive),-0.992,-1.22
O=c1[nH]c([C@@H]2CCCN2)nc2c1oc1ccc(Cl)cc12,0.967 (inactive),1.19,1.1

# Source: PubChem BioAssay (NCATS)
